Measurements as given in publication PMC4336329 (PLoS ONE, 2015).
Hit rate of the full screen: of about 310,000 compounds, about 14,000 (4.5%) showed an effect of 50% or more. The effect is printed as a negative number. The full list was thinned out, with strong results kept by preference.

These molecules were tested against human ether-à-go-go-related gene (hERG) potassium channel (human, UniProt Q12809) (assay: primary screen, population patch clamp on CHO cells stably expressing hERG; higher = less effect of the substance).
Sequence of human ether-à-go-go-related gene (hERG) potassium channel (Q12809 whole entry, looked up): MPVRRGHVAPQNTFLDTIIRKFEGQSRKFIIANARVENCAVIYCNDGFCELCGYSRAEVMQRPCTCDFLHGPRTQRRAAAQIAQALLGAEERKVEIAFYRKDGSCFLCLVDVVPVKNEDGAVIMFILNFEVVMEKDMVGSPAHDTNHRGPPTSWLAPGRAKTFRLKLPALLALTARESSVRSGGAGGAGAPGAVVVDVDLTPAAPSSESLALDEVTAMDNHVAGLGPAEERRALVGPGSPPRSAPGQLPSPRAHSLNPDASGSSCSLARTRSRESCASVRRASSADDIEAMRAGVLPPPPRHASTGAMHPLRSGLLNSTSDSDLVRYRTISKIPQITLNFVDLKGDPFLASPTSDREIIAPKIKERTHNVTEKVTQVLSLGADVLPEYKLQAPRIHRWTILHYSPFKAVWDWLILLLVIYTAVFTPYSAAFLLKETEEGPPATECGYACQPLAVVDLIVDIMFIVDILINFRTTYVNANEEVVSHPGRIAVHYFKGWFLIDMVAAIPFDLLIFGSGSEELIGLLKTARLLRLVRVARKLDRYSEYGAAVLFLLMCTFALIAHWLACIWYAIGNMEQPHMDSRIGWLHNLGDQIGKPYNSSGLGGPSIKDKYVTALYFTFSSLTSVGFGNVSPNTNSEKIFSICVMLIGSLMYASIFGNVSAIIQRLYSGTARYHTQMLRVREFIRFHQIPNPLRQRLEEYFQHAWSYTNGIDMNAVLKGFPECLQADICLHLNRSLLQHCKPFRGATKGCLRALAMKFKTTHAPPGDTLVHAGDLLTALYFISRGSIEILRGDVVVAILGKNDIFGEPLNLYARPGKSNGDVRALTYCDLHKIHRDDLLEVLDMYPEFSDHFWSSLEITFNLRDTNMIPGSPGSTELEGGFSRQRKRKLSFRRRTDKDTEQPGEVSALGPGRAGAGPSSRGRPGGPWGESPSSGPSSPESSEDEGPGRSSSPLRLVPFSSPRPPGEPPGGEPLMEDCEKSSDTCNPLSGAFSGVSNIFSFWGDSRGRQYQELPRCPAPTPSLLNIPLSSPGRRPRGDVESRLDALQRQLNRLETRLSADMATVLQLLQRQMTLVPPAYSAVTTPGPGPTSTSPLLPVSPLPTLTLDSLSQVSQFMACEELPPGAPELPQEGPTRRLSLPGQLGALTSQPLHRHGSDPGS
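Also: peak tail current of the secondary pulse compared with the same well before compound.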

Row | SMILES | hERG current change (%, negative = inhibition) at 10uM [%]
1 | Cc1cc(C2(c3ccc(O)c(C)c3)C(=O)N(C)c3ccc(Br)cc32)ccc1O | -2.28
2 | COc1cc(N(Cc2ccccc2)Cc2ccccc2)c2ncn(C(C)C)c2c1 | 6.37
3 | CC(=O)Nc1ccc(NC(=O)c2cc(=O)c3cc(C)c(C)cc3o2)cc1 | 24.6
4 | CCc1cc2cc(C(=O)N3CCN(Cc4ccccc4)CC3)sc2s1 | -36.7
5 | COCCN1Cc2cccc(C(=O)Nc3ccc(S(=O)(=O)N4CCOCC4)cc3)c2C1=O | 27.3
6 | COc1ccc(/C=N/NC(=O)c2cc(-c3cccn3C)n[nH]2)cc1OC | -27.5
7 | Cc1ccc(CN2C(=O)S/C(=C\c3ccccc3OCC(=O)O)C2=O)cc1 | 1.61
8 | Cc1cccc(C)c1NC(=O)C[n+]1cc(-c2ccccc2)n2c1CCC2.[Cl-] | 11.3
9 | NC(=O)CSc1nnc(-c2cccs2)n1Cc1ccco1 | -13.9
10 | C/C(=N\NC(=O)c1ccccc1O)c1ccc(Br)s1 | 11
11 | CCc1ccccc1OCC(=O)OCC(=O)c1c(N)n(C)c(=O)n(C)c1=O | -53.6
12 | COc1ccc([N+](=O)[O-])cc1N(CC(O)CN1CCCCC1)S(=O)(=O)c1ccccc1 (centres unmarked) | -11.2
13 | COC(=O)c1ccccc1NC(=S)N(Cc1ccc2c(c1)OCO2)Cc1cc2ccc(OC)cc2[nH]c1=O | -13.6
14 | OCCSc1nc2ccccc2n1CCOc1ccccc1 | 4.02
15 | O=C(c1ccc([N+](=O)[O-])cc1)N1CCN(Cc2ccccc2)CC1 | -66.4
16 | CC(NC(=O)c1ccccc1F)c1nnc(SCC(=O)NC2=NCCS2)n1C (centres unmarked) | 22.3
17 | CCOc1ccc(N2C(=O)CC(N(O)c3ccccc3)C2=O)cc1 (centres unmarked) | 2.96
18 | Cc1ccc(OCC(O)CNCc2ccccc2)cc1C (centres unmarked) | -33.5
19 | CC(C)(C)c1ccc(C(=O)N2CCN(CCNC(=O)C(=O)NCc3ccc(Cl)cc3)CC2)cc1 | -41.1
20 | CC(C)CN1C=C2C(=O)C(C)(OC(=O)CCc3ccccc3)C(=O)C=C2C=C1c1ccc(C#N)cc1 (centres unmarked) | -26.9
21 | COc1cc(C(=O)Nc2ccc(S(=O)(=O)Nc3nccc(C)n3)cc2)cc(OC)c1OC | 12.9
22 | COC(=O)c1ccccc1C(=O)N(Cc1cccnc1)CC1CCCN(C2CCCCC2)C1 (centres unmarked) | -40

Row | SMILES | hERG current change (%, negative = inhibition) at 10uM [%]
23 | CCCC(C)c1nnc(NC(=O)C2CC(=O)N(CCc3ccc(F)cc3)C2)s1 (centres unmarked) | -30.1
24 | CC1=CC(=C(C#N)c2nc3ccccc3s2)C=C(C)N1c1ccc(F)cc1F | 13.3
25 | Cc1ccc(-c2[nH]ncc2C(=O)c2ccc(Br)cc2)c(O)c1 | -9.43
26 | CCOC(=O)Cc1cc(=O)c2c(=O)n(-c3ccccc3)[nH]c2[nH]1 | 9.55
27 | CSCCC(NS(=O)(=O)c1ccccc1)C(=O)OCc1cc(=O)oc2cc(O)ccc12 (centres unmarked) | -57.3
28 | COc1ccc(/C=N/NC(=O)c2ccoc2C)cc1OC | -9.75
29 | COCC(=O)Nc1cccc(-c2ccc3nncn3n2)c1 | 9.97
30 | O=c1c2sccc2nc(SCc2ccc([N+](=O)[O-])cc2)n1Cc1ccccn1 | -61.6
31 | O=C(c1ccc(F)cc1)C1CCN(S(=O)(=O)c2ccccc2)CC1 | -43.1
32 | c1ccc(SCc2cn(C[C@H]3CC[C@@H]([C@@H]4CC[C@H](Cn5cc(CSc6ccccc6)nn5)O4)O3)nn2)cc1 | -62.1
33 | C/C(=C\C(=O)N1CCc2ccccc21)C(=O)O | 18.5
34 | O=C(Nc1ccc(C(F)(F)F)cc1)c1cc(-c2cccnc2)nc2ccc(Br)cc12 | -16.2
35 | COC(=O)Cn1c(C(=O)N2CCCC2)cc2c1C[C@H]1CN(C(=O)c3ccccc3)[C@@](Cc3ccc(F)cc3)(C(=O)OC)[C@@H]21 | -67.4
36 | Cl.Fc1ccc(-c2ccc(CNCc3ccccn3)o2)cc1 | -25.4
37 | Brc1ccc(-c2c(-c3ccsc3)sc3ccccc23)cn1 | 14.1
38 | Cc1cc(Cl)ccc1OCCCC(=O)N1CCN(C(=O)c2ccco2)CC1 | -74.5
39 | Cc1ccc(OCCNC(=O)/C=C/c2ccccc2)cc1C | -8.32
40 | COc1ccc(S(=O)(=O)N2CCc3ccccc32)cc1C(=O)N1CCN(C=O)CC1 | -2.51
41 | Cl.c1ccc(CCN=C2CCCc3c2[nH]c2ccccc32)cc1 | -73.2
42 | CC1=NOC(=O)/C1=C\c1ccc(-c2cccc(Cl)c2)o1 | 10.4
43 | O=C(O)c1ccccc1C(=O)NCCCn1ccnc1 | 18.4
44 | O=C(O)C(Cc1ccccc1)N1C(=O)c2c(Cl)c(Cl)c(Cl)c(Cl)c2C1=O (centres unmarked) | 3

Row | SMILES | hERG current change (%, negative = inhibition) at 10uM [%]
45 | COc1cc(C(c2c(C)n(C)n(-c3ccccc3)c2=O)c2c(C)n(C)n(-c3ccccc3)c2=O)cc(Br)c1O | 13.7
46 | CN(C)CCn1c(=O)n(Cc2ccco2)c(=O)c2c3c(sc21)CCCCC3 | -50.4
47 | O=C(CN1C(=O)C2CC=CCC2C1=O)NCC(=O)Nc1ccc(F)c(F)c1F (centres unmarked) | 7.55
48 | COc1ccc(-n2nc(C(=O)NCC(=O)NCCCN3CC(C)CC(C)C3)c3ccccc3c2=O)cc1Cl (centres unmarked) | -62.3
49 | NC(=O)C(F)(F)C12OC3C4C5CC(C6C5C3C61)C42 (centres unmarked) | 15.1
50 | Clc1ccccc1CN1CCC(Cc2ccccc2)CC1 | -12.1
51 | CCOC(=O)C1(CCCc2ccccc2)CCN(C(=O)[C@@H]2C[C@@H](C)NC(=S)N2)CC1 | -25.1
52 | O=[N+]([O-])c1cccc(/C=N/N2CCN(Cc3ccccc3)CC2)c1 | -0.159
53 | CSc1ccccc1NC(=O)CN1CCN(S(=O)(=O)c2ccccc2[N+](=O)[O-])CC1 | -52.2
54 | Cc1cc(C)c2c(Cn3ccnc3)cc(=O)oc2c1 | 1.13
55 | CCCCCCn1c(CN2CCCCC2CC)nc2c1c(=O)n(C)c(=O)n2C (centres unmarked) | -51.9
56 | COC(=O)c1c(NC(=O)C2CCCCC2)sc2c1CCN(C(C)C)C2.Cl | -16.5
57 | CC(=O)N1CCN(c2ccc(N=Cc3c(O)n(-c4ccc(Cl)cc4)c(=O)[nH]c3=O)cc2)CC1 | 1.55
58 | CCCc1nc2sc3ccccc3c(=O)c2c(=O)n1CCOC | 9.8
59 | O=S(=O)(Nc1c(O)ccc2ccccc12)c1cccc2ccccc12 | 6.79
60 | CCOC(=O)c1ccc(NC(=S)N2CCCC(C)C2)cc1 (centres unmarked) | -28.4
61 | COc1ccc(CNC(=O)CN(Cc2ccc(OC)cc2)C(=O)CCC(=O)Nc2ccccn2)cc1 | -64.4
62 | Cc1cccc(OCCC(=O)Nc2ccc(N3CCOCC3)cc2N2CCOCC2)c1 | -19.7
63 | Cc1cc2c(cc1S(=O)(=O)Nc1cccc(F)c1)n(C)c(=O)c(=O)n2C | -10.9
64 | O=C(NCc1cccs1)Nc1ccc(Cl)cc1 | -21.2
65 | CC(=O)N1CCN(Cc2nc3cc(Cl)ccc3c(=O)[nH]2)CC1 | -31.7
66 | COc1ccc(S(=O)(=O)N2CCCCC2)cc1NC(=O)CN(Cc1ccco1)Cc1ccco1 | -23.7

Row | SMILES | hERG current change (%, negative = inhibition) at 10uM [%]
67 | CCn1ncc(CN2CCN(Cc3cccc(OC)c3)C(CCO)C2)c1C (centres unmarked) | 7.07
68 | CCN(CC)CCNC(=O)c1sc2ncn(CC(=O)Nc3ccc(C)c(Cl)c3)c(=O)c2c1C | -51.8
69 | O=C(Cc1cccc2ccccc12)Nc1ccc2c(c1)C(=O)NC2=O | 9.52
70 | COc1ccc(NC(=O)c2cc3c(s2)CCC(C)C3)cc1S(=O)(=O)N1CCOCC1 (centres unmarked) | -19.1
71 | COC(=O)c1ccccc1NC(=O)c1cnn2cccnc12 | 13
72 | CCN(C(=O)c1ccc(C)c(Br)c1)c1ccccc1 | -20.5
73 | CCOC(=O)c1sc2ncnc(N3CCN(C)CC3)c2c1C | -24.3
74 | COc1ccc(CCC(=O)Nc2nc(C)c(C(=O)N(C)C)s2)cc1 | -2.23
75 | COc1ccc(/C=N/NC(=O)c2ccncc2)cc1CN1CCN(c2ccc(F)cc2)CC1 | -77
76 | O=C1c2ccccc2C(=O)N1CSc1nnc2c3ccccc3n(CCc3ccccc3)c2n1 | 14.4
77 | Cc1cccc(NC(=O)Nc2ccc(S(N)(=O)=O)cc2)c1 | 13.4
78 | O=C(/C=C\c1ccc(-c2cccc([N+](=O)[O-])c2)o1)N1CCOCC1 | -10.2
79 | COc1ccc(CN(C)Cc2c(O)ccc3ccccc23)cc1 | -24.7
80 | O=c1[nH]ncn2cccc12 | 24.1
81 | COc1cc(C(=O)Nc2ccccc2N2CCOCC2)ccc1OCc1c(C)noc1C | -28.8
82 | N#Cc1ccc(CN2CCN(C(=O)c3ccccc3)CC2)c(Cl)c1 | -33.2
83 | O=C(CSc1nc2ccccc2c(=O)n1Cc1ccco1)N1CCCC1 | -77.1
84 | O=c1c(C=NCc2cccs2)c(O)n(C2CCCCC2)c(=O)n1C1CCCCC1 | 8.72
85 | F[B-](F)(F)F.OCC[NH+]=c1cc(-c2ccccc2)oc2ccc(Cl)cc12 | -71.3
86 | O=C1COc2ccc(C(=O)COc3ccc([N+](=O)[O-])cc3)cc2N1 | 8.2
